Assay results from PubChem BioAssay AID2069 (Sanford-Burnham Center for Chemical Genomics, 2009).
About 210 (18%) of roughly 1,200 compounds were called active. No stated cut-off is given here; in the data, active means inhibition above about 30%; inactive means the rest. These entries were drawn from the full list.

Assay: HTRF signal interference by compounds, confirmation, artefact control for SUMOylation inhibitor project, biochemical, uHTS (AID 2069)
Settings: HTRF interference counterscreen, fluorescence, at 35 µM, active compounds read high
In the case of `CCCCn1c(=O)[nH]c2nc3cc(N)ccc3nc2c1=O`, the inhibition is reported as 43.9% (active). In the case of `Cc1ccc(NC(=S)Nc2cccc3ccccc23)cc1F`, the inhibition is reported as -5.85% (inactive). For `CCOc1cc(CNc2cccc3ccccc23)cc(Br)c1OCC(=O)NC(C)(C)C`, the inhibition was 12.7% (inactive). For `C=CCOc1c(Br)cc(/C=C2\SC(=Nc3ccccc3)NC2=O)cc1OC`, the inhibition was 9.1% (inactive). For `COc1cccc(-c2nc(SCC(=O)Nc3nc(-c4ccccc4)c(C)s3)[nH]c(=O)c2C#N)c1`, the inhibition was -0.65% (inactive). In the case of `Cc1cc[n+](-c2[nH]c(=O)sc2/C=N/N=C(\[O-])c2ccncc2)cc1`, the inhibition is reported as -1.55% (inactive). In the case of `Nc1c(C(=O)NCc2ccco2)c2nc3ccccc3nc2n1CCc1ccccc1F`, the inhibition is reported as 15.7% (inactive). For `COc1ccc(CN2C(=O)Cc3c2nc(N)c2c(N)nc(N4CCOCC4)c(C#N)c32)cc1`, the inhibition was 42.5% (active). In the case of `CNS(=O)(=O)c1ccc2nc(NC(=O)/C=C/c3ccco3)sc2c1`, the inhibition is reported as 25.6% (inactive). With `Cc1nn(-c2ccccn2)c2c1C(=O)C(Br)CC2` (centres undefined) the inhibition was -0.05% (inactive). In the case of `COc1ccc(C(N)c2nccc3cc(OC)c(OC)cc23)cc1OC` (centres undefined), the inhibition is reported as -2.9% (inactive). For `N#CC1=C(SCC(=O)NC23CC4CC(CC(C4)C2)C3)NC(=O)C(C#N)C12CCCCC2` (centres undefined), the inhibition was 4.6% (inactive). With `CC(=O)Nc1ccc(S(=O)(=O)Nc2cccn(Cc3ccc(C)cc3)c2=O)cc1` the inhibition was 1.85% (inactive). With `COc1ccc2c(c1)c(=O)oc1c(C)c(OCc3ccc(C(=O)O)cc3)ccc12` the inhibition was 31.4% (active). With `O=C(/C=C/c1ccco1)Nc1cccc2cccnc12` the inhibition was 2.9% (inactive). With `O=C1CC(c2ccco2)CC(O)=C1C=Nc1cc(Cl)ccc1Cl` (centres undefined) the inhibition was 1.35% (inactive). In the case of `CC(=O)NC1C(=O)N(CCN2CCOCC2)c2ccc(Br)cc21` (centres undefined), the inhibition is reported as 32.2% (active). In the case of `O=C(Cn1c2ccccc2c(=O)c2ccccc21)N/N=C/c1cc([N+](=O)[O-])ccc1N1CCCCCC1`, the inhibition is reported as 10.9% (inactive). In the case of `O=C(N/N=C/c1ccc(-c2ccc(S(=O)(=O)Nc3ncccn3)cc2)o1)c1cc2ccccc2cc1O`, the inhibition is reported as 28.5% (inactive). In the case of `Cc1ccc(N2CSC3=C(C#N)C(c4cccs4)CC(=O)N3C2)cc1` (centres undefined), the inhibition is reported as -28.4% (inactive). In the case of `O=C1NC(=Nc2ccc(O)cc2)S/C1=C\C=C\c1ccco1`, the inhibition is reported as 8.5% (inactive). In the case of `O=C(CNc1cccc2ccccc12)N/N=C/c1ccccn1`, the inhibition is reported as 17.4% (inactive). For `O=C(O)c1cccc([N+](=O)[O-])c1C(=O)Nc1cccc2ccccc12`, the inhibition was -3.8% (inactive). In the case of `O=C(Cc1ccccc1Cl)NC1(O)C(=O)c2ccccc2C1=O`, the inhibition is reported as -30.6% (inactive). With `CCOC(=O)C1CCCN(c2cc(NCCCO)c([N+](=O)[O-])c3nonc23)C1` (centres undefined) the inhibition was -8.1% (inactive). With `O=Cc1cn(-c2ccccc2)nc1-c1cc2cc(O)ccc2oc1=O` the inhibition was 11.8% (inactive). In the case of `C/C(CCc1ccco1)=N\NC(=O)CNc1cccc2ccccc12`, the inhibition is reported as 22.1% (inactive). With `CCc1ccccc1NC(=O)Nc1cccn(Cc2ccccc2F)c1=O` the inhibition was -9.65% (inactive). For `Cc1ccc(C)c(-c2nc3ccc(N)cc3[nH]2)c1`, the inhibition was 57% (active). For `COC(=O)/C(=C\Nc1ccc(Cl)cc1Cl)NC(=O)c1ccc(OC)cc1`, the inhibition was 0.3% (inactive). For `COc1cccc(/C=C2/SC(=S)N(CC(=O)NNC(=O)c3ccccc3O)C2=O)c1`, the inhibition was -13% (inactive). For `COCCNC(=S)Nc1cccc2cnccc12`, the inhibition was 4.9% (inactive). For `Cc1ccc(NC(=O)Cn2nc(C(=O)Nc3ccc(C)cc3)ccc2=O)cc1`, the inhibition was 4.7% (inactive). In the case of `Cc1[nH]n(-c2ccccc2)c(=O)c1C(C[N+](=O)[O-])c1ccc(Br)cc1` (centres undefined), the inhibition is reported as -5.3% (inactive). In the case of `O=C(O)c1cc2cccc(S(=O)(=O)N3CCOCC3)c2cc1O`, the inhibition is reported as 49.6% (active). For `Cc1cccn2c(=O)c3cc(S(=O)(=O)c4ccccc4)c(=N)n(Cc4ccco4)c3nc12`, the inhibition was 5.25% (inactive). With `COc1ccc(C(=O)CSc2nnc(-c3ccco3)c(-c3ccco3)n2)cc1` the inhibition was -2.15% (inactive). For `CCc1nn(CC(=O)NC(C)CCc2ccccc2)c(=O)c2cc3cc(F)ccc3n12` (centres undefined), the inhibition was 16.4% (inactive). In the case of `CC(C)(C)c1cnnn1-c1cccc([N+](=O)[O-])c1`, the inhibition is reported as 6.3% (inactive). In the case of `CCOc1ccc(C=Nc2cccc3ncccc23)cc1`, the inhibition is reported as -2.35% (inactive). With `O=C(CNc1ccc2ccccc2c1)N/N=C/c1cc2ccccc2nc1Cl` the inhibition was 2.4% (inactive). With `O=C1N/C(=N/N=C/c2ccccc2O)SC1Cc1ccc(F)cc1` (centres undefined) the inhibition was 64% (active). With `Cn1c(C(=O)N2CCN(C(=O)c3ccco3)CC2)cc2c(=O)n3ccccc3nc21` the inhibition was 57.9% (active). In the case of `Oc1ccc(NCc2cccc(OCc3ccccc3)c2)cc1`, the inhibition is reported as -19.4% (inactive). With `Cc1ccccc1N=Cc1cccc(O)c1O` the inhibition was -6.55% (inactive). For `Cc1ccccc1-c1nc2cc(N)ccc2o1`, the inhibition was 46.2% (active). For `CN(C)c1cccc(C(=O)OCc2cc(=O)oc3cc(O)ccc23)c1`, the inhibition was 3.4% (inactive). In the case of `N#CC1=C(N)Oc2n[nH]c(-c3cccs3)c2C1c1ccoc1` (centres undefined), the inhibition is reported as -10.8% (inactive). For `NC1=NC(c2ccc(Cl)cc2)N(c2ccc(S(N)(=O)=O)cc2)C(N)=N1` (centres undefined), the inhibition was 6.2% (inactive). In the case of `Cc1nn(-c2ccccc2)c2sc(C(=O)NNC(=O)COc3ccccc3)cc12`, the inhibition is reported as 10.2% (inactive). For `COc1cccc(NC(=S)Nc2cccc3ccccc23)c1`, the inhibition was 2.35% (inactive). For `Cc1cccc(NC(=O)/C(C#N)=C/c2cn(CC(=O)NCc3ccco3)c3ccccc23)c1C`, the inhibition was 13.7% (inactive). In the case of `Nc1c(C(=O)N/N=C/c2cccnc2)oc2nc(-c3ccco3)cc(-c3ccco3)c12`, the inhibition is reported as 20% (inactive). For `CCOc1ccc(/C=C2/SC(=S)N(CCC(=O)Nc3ccc(C(=O)O)cc3)C2=O)cc1`, the inhibition was 4.55% (inactive). For `COc1ccc(CCNC(=O)c2ccc3nc(-c4ccco4)c(-c4ccco4)nc3c2)cc1OC`, the inhibition was 13.3% (inactive). For `COCCCn1c(C(=O)N2CCOCC2)cc2c(=O)n3ccccc3nc21`, the inhibition was 52.1% (active). For `O=[N+]([O-])c1ccc(O)c(/C=N/NC(=S)Nc2ccc(Cl)cc2Cl)c1`, the inhibition was -23.9% (inactive). In the case of `COc1ccc(C2=NN(C(=O)c3cccs3)C(c3ccccc3O)C2)cc1` (centres undefined), the inhibition is reported as 8.65% (inactive). For `CCCCCn1c(N)c(C#N)c2nc3ccccc3nc21`, the inhibition was 16.7% (inactive). For `Nc1ccc2c(c1)sc1ccccc12`, the inhibition was -9.65% (inactive). With `CN(c1ccccc1)c1ccc(/C=C(\CCC(=O)O)c2nc3ccccc3s2)cc1[N+](=O)[O-]` the inhibition was 7.85% (inactive). In the case of `O=C(O)c1ccc(NS(=O)(=O)c2ccc3c(c2)C2C=CCC2C(c2ccccc2F)N3)cc1` (centres undefined), the inhibition is reported as 3.15% (inactive). For `CN(C)S(=O)(=O)c1cccc(-c2nn(-c3ccccc3)cc2/C=C2\SC(=S)NC2=O)c1`, the inhibition was -4% (inactive). With `Nc1ccc(N2CCN(CCCCN3C(=O)C4CCCN4C3=O)CC2)cc1` (centres undefined) the inhibition was -7% (inactive). For `Cc1ccc(S(=O)(=O)n2ccc(OC(=O)c3cccs3)n2)cc1`, the inhibition was 0.25% (inactive). In the case of `COc1ccc(OC)c(-n2c(-c3cc(-c4ccco4)[nH]n3)n[nH]c2=S)c1`, the inhibition is reported as 7.95% (inactive). With `C/C(=N\NC(=O)CNc1cccc2ccccc12)c1ccccc1` the inhibition was 18% (inactive). With `COc1cc(O)c(NC(C)=O)c2nonc12` the inhibition was 6.2% (inactive). With `CN(C)c1cccc2c(S(=O)(=O)Nc3ccccn3)cccc12` the inhibition was 20% (inactive). For `Cc1ccccc1NC(=O)c1ccc(N/N=C/c2ccccc2O)c([N+](=O)[O-])c1`, the inhibition was 24.7% (inactive). For `Cn1c(=O)c(Nc2ccc(O)cc2)c2c3c(cccc31)C(=O)c1ccccc1-2`, the inhibition was -3.25% (inactive). With `COCCNC(=S)Nc1ccc2nsnc2c1` the inhibition was -1.2% (inactive). With `N#Cc1c(NC(=O)CSc2ncnc3sccc23)oc(-c2ccco2)c1-c1ccco1` the inhibition was 7.1% (inactive). In the case of `COc1ccc(-c2csc(NC(=S)NC(=O)/C=C/c3ccco3)n2)cc1OC`, the inhibition is reported as 10.6% (inactive). For `CCOC(=O)N1CCN(C(=O)c2cccn3c(=O)c4cc(Cl)ccc4nc23)CC1`, the inhibition was 43.5% (active). For `CN(C)CCCn1c(N)c(C#N)c2nc3ccccc3nc21`, the inhibition was 39.2% (active). In the case of `Cc1ccc(-c2cc(-c3ccccc3O)nc(N/N=C/c3cccnc3)n2)cc1`, the inhibition is reported as 52.2% (active). In the case of `N#Cc1c2ccc(OCC(N)=O)cc2n2ccccc12`, the inhibition is reported as 35.8% (active). In the case of `COc1cc2c(cc1OC)C(C)=NC1(CCCCC1)C2`, the inhibition is reported as 31.6% (active). For `Fc1ccc(-c2nc3cnccn3c2NC2CCCC2)cc1`, the inhibition was 57.9% (active). In the case of `Cc1ccc(/C=C2\SC(=S)N(c3cccnc3)C2=O)o1`, the inhibition is reported as 4.85% (inactive). With `Cn1c(C(=O)NCC2CCCO2)cc2c(=O)n3ccccc3nc21` (centres undefined) the inhibition was 51% (active). For `C=CCn1c(N)c(C(=O)Nc2cccc(C)c2)c2nc3ccccc3nc21`, the inhibition was 6.4% (inactive). With `COc1cc(NC(=O)c2cnc(N)s2)cc(C(=O)Nc2cccc(C(F)(F)F)c2)c1` the inhibition was 8.1% (inactive). In the case of `Cn1c2ccccc2c(=O)n2c(=O)c3ccccc3cc12`, the inhibition is reported as 8.7% (inactive). In the case of `CN(c1ccccc1)c1cc(=O)[nH]c(=O)[nH]1`, the inhibition is reported as 0.55% (inactive). In the case of `O=c1c(-c2c(O)cc(O)c3c(=O)cc(-c4ccc(O)cc4)oc23)c(-c2ccc(O)cc2)oc2cc(O)cc(O)c12`, the inhibition is reported as 35.6% (active). For `Cn1c(-c2ccc(C=O)s2)nc2ccccc21`, the inhibition was 49.1% (active). In the case of `CCOC(=O)c1c2ccc(OCC(=O)N/N=C/c3ccc(C)cc3)cc2n2ccccc12`, the inhibition is reported as 19.8% (inactive).
